According to ChEMBL document CHEMBL5308504, “Tm Shift (DSF) assay results for EUbOPEN Chemogenomics Library” (2023):
Values joined by “and” are separate entries in the source; they are usually repeats but may differ in a detail not shown here. Identical values can stand only once.

biological target: Cyclin-dependent kinase 2 (Homo sapiens) (UniProt P24941); conditions: Compound concentration 20.0 uM, Protein concentration 2.0 uM, Result type QC Liability

Compound | ΔTm
CC1CCN(c2ccnc(NCc3cn(C)cn3)n2)CC1 | 0.15 °C
O=C(O)C[C@H]1CC[C@H](c2ccc(NC(=O)c3nnc(Nc4ccc(F)c(F)c4)o3)cc2)CC1 | 0.24 °C
NCC1CCC(CNc2nc(NCc3ccccc3OC(F)(F)F)ncc2[N+](=O)[O-])CC1 (stereo not given) | -0.56 °C
CC(=O)Nc1c(F)cc(C(=O)N[C@H]2CC[C@H](O)CC2)cc1O[C@@H](C)c1ccccc1 | 0.97 °C
COc1ccc(-c2csc(NC(=O)[C@H]3CCCCN3S(=O)(=O)c3ccc(C)cc3)n2)cc1 | 0.77 °C
CCc1ccccc1C(=O)Nc1n[nH]c2c(C)c(F)c(C3C(C#N)=C(C)N(C)C(C)=C3C#N)cc12 | 1.35 °C
Cn1cnc(Cn2ccc3ccc(CNCc4[nH]c5ccccc5c4[C@H]4NC(=O)c5ccc(O)cc54)cc32)c1 | -0.58 °C
COc1cccc(CNc2ccc(S(=O)(=O)Nc3nc4ccccc4s3)cc2)c1O | 0.93 °C
C[C@@H]1OCC2(CCN(c3cnc(Sc4ccnc(N)c4Cl)c(N)n3)CC2)[C@@H]1N | 0.91 °C
CC(C)c1cnn2c(NCc3ccccc3)cc(NCCCCCCN)nc12 | 1.03 °C
O=C(O)CCCCN(CCc1ccccc1OCc1ccc(CCc2ccccc2)cc1)Cc1ccc(C(=O)O)cc1 | 0.13 °C
COc1ccc2c(O[C@@H]3C[C@H]4C(=O)N[C@]5(C(=O)O)CC5/C=C\CCCCC[C@H](NC(=O)OC5CCCC5)C(=O)N4C3)cc(-c3csc(NC(=O)C(C)C)n3)nc2c1C (stereo not given in full) | 0.77 °C [middle of 4 runs]
C[C@@H](COCCC(=O)N1CCN(c2ncc(C(F)(F)F)cn2)CC1)Nc1cn[nH]c(=O)c1C(F)(F)F | 0.9 °C
CCn1c(=O)c2c(C)c(C(=O)N3CCC(O)CC3)sc2n(CCC(F)(F)F)c1=O | 0.49 °C
O=C(CNC(=O)c1ccc(-c2ccccc2)cc1)NC1CCCc2ccccc21 (stereo not given) | -0.06 °C
O=C1COc2cc(C(=O)N(Cc3ccc(C(=O)Nc4ccncn4)cc3)C3CC3)ccc2N1 | 0.47 °C
CC(=O)Oc1ccc2c(c1)[C@@]1(C)CCC[C@](C)(C(=O)OC(=O)[C@@]3(C)CCC[C@]4(C)c5cc(OC(C)=O)ccc5CC[C@@H]34)[C@@H]1CC2 | 0.49 °C
CC(C)C(=O)N1CCC(c2cn(C)c3ncc(NC(=O)c4cccc(C#N)c4)c(C(F)(F)F)c23)CC1 | 0.71 °C

Compound | ΔTm
Cc1nccn1-c1ccc(Sc2cccc(C3(C(N)=O)CCOCC3)c2)cc1 | 0.53 °C
CCn1c(CNC(=O)c2ncc(C)nc2N)[n+](CC)c2ccc(C(=O)N(C)CCN(C)C)cc21 | 0.39 °C
O=C(O)CCC/C=C\C[C@@H]1[C@@H](/C=C/[C@@H](O)COc2cccc(C(F)(F)F)c2)[C@H](O)C[C@@H]1O | 0.59 °C
COc1cc2nc(C)nc(N[C@H](C)c3cc(N)cc(C(F)(F)F)c3)c2cc1O[C@H]1CCOC1 | 0.99 °C
NCc1ccc(OCCCc2sc(-c3ccc4c(c3)/C(=N/Nc3nc5ccccc5s3)CCC4)nc2C(=O)O)cc1 | 0.49 °C
CN(C)C(=O)c1cc2cnc(Nc3ccc(N4CCN(CCCCNC(=O)COc5cccc6c5C(=O)N(C5CCC(=O)NC5=O)C6=O)CC4)cn3)nc2n1C1CCCC1 (stereo not given) | 0.81 °C
COc1cc2nc(-c3cc(F)ccc3O)nc(N[C@@H]3CNC[C@H]3C(C)(C)O)c2cc1OC | 3.24 °C
Cc1c(NC(=O)COc2ccc(Cl)cc2C(=O)c2cc(F)cc(C(F)(F)F)c2)ccc(C(=O)O)c1F | 0.5 °C and 0.58 °C
Cc1cc2nc(N3CCC(C(=O)NC4CCCC4)CC3)n(C(C)C)c2cc1C | 0.23 °C
CN(C)C/C=C/C(=O)Nc1cc2c(Nc3ccc(F)c(Cl)c3)ncnc2cc1OC[C@@H]1CCCO1 | -0.1 °C
CCCCCCC(Sc1nc(Cl)cc(NCc2ccc(-c3ccccc3)cc2)n1)C(=O)O (stereo not given) | -0.83 °C
COc1ccccc1Nc1nc(-c2nn(Cc3c(F)cc(OCCCO)cc3F)c3ccccc23)ncc1OC | -0.43 °C
CN1C(=O)Cc2ccc(-c3ccc(C[C@@H](C#N)NC(=O)[C@@H]4N[C@H]5CC[C@@H]4C5)c(F)c3)cc21 | 0.33 °C
CNC(=O)c1ccc2c(c1)NC(=O)/C2=C(\Nc1ccc(CN2CCCCC2)cc1)c1ccccc1 | 0.46 °C
CN(C)C/C=C/C(=O)Nc1ccc(C(=O)Nc2cccc(Nc3ncc(Cl)c(-c4c[nH]c5ccccc45)n3)c2)cc1 | 7.89 °C
COc1c(-c2cn(C3CCC(=O)NC3=O)nn2)csc1C(=O)N1CCCC1 (stereo not given) | 0.04 °C
CN[C@@H](C)C(=O)N[C@H](C(=O)N1CCC[C@H]1c1nc(C(=O)c2ccc(F)cc2)cs1)C1CCCCC1 | 0.27 °C
